This is one part of a sample in which hits are shown more often than they occur.
ALOX12 inh: blocks human arachidonate 12S-lipoxygenase; purified 12hLO, xylenol orange hydroperoxide absorbance; P18054; Potency, µM (highest dose often 108 µM), for inactives: at the top dose activity change, negative = inhibition, most hits filed as inhibitors; AID 1671190; 1.1% of 580,000 active; further: potency means the concentration at half of the fitted maximal effect
Target sequence (P18054 whole entry, looked up): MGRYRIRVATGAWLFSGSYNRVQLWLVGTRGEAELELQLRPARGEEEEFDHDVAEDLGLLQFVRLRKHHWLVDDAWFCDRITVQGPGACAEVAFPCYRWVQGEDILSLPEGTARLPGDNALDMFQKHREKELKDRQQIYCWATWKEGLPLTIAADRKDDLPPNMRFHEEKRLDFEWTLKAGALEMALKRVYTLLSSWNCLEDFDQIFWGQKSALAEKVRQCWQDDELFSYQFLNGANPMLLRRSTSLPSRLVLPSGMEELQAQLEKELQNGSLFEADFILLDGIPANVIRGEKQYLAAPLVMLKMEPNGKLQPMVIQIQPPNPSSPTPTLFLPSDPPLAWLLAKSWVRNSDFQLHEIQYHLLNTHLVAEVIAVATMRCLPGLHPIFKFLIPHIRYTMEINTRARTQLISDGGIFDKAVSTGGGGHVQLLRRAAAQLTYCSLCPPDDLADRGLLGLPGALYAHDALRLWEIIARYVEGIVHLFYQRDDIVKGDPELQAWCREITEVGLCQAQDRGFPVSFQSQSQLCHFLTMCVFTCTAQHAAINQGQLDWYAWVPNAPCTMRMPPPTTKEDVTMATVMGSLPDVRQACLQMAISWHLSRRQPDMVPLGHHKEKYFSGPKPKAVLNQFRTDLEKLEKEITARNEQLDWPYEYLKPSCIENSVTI
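Purified human 12hLO at 150 nM in 25 mM Hepes, 0.01% Triton X-100, pH 7.0, preincubated 15 min at room temperature with compound. Reaction started with 40 uM arachidonic acid, 30 min at room temperature. Hydroperoxide measured by Fe-xylenol orange, 573/405 nm absorbance ratio.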
IL-1B inflam inh: inflammasome signaling inhibition, IL-1 beta readout; THP-1 LPS/ATP IL-1B secretion, AlphaLISA, 16 h; stronger effect = lower value; activity change, % at 57.5 µM; 4.7% of 360,000 active; AID 743279; in the data active means activity change below about -50%; inconclusive means mostly about -30% to -49%
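THP-1 cells pretreated 1 hr with compounds (up to 57.5 uM final), then stimulated with LPS (250 ng/mL final) plus ATP (1.25 mM final); secreted IL-1B measured by AlphaLISA after 16 hr, decreased signal indicating inhibition.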
HT1080 IDH1KD tx: kills HT-1080 cells with IDH1 knockdown; Potency, µM (doses to about 46.1 µM), without a hit: at the highest dose activity, negative = toxicity, hits mostly cytotoxic; 2% of 360,000 active; HT-1080 IDH1 knockdown viability, ATP luminescence, 48 h;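 further: potency means the concentration at half of the fitted maximal effect; 0% = DMSO wells and -100% = cell-free medium wells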
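Using the IDH1-knockdown HT-1080 line run in the same batch and compound series as the NT line, viability after 48 h at 37 °C was determined by CellTiter-Glo luminescence and expressed as % activity.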
TDP1 cell CPT: growth inhibition of DT40 Tdp1-/-;hTDP1 cells with camptothecin (screen for TDP1 inhibitors) | chicken DT40 Tdp1-/-;hTDP1 cells + 20 nM CPT, ATP luminescence, 48 h | 12% of 420,000 active | Potency, µM (top dose mostly 46.2 µM), without a hit: top-dose activity change, negative = growth inhibition, usual class: inhibitors; further: potency means the concentration at half of the fitted maximal effect; nearly all actives have a fitted effect of over 55% in size
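Chicken DT40 Tdp1-/- cells stably complemented with human TDP1 were seeded at 400 cells/well in medium containing 20 nM camptothecin, exposed to pin-transferred compounds, and grown at 37 °C for at least 48 hr. Viability was read as ATP luminescence.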
DT40 TDP1 no CPT: qHTS for Inhibitors of human tyrosyl-DNA phosphodiesterase 1 (TDP1): qHTS in cells in absence of CPT; DT40 Tdp1-/- hTDP1 cells, no CPT, ATP luminescence, 48 h; Potency, µM (highest dose often 46.2 µM), without a hit: top-dose activity change, negative = growth inhibition, actives largely listed as inhibitors; 15% of 420,000 active; AID 686978, 2013; further: potency means the concentration at half of the fitted maximal effect; nearly all actives have a fitted effect of over 55% in size
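Growth of hTDP1-complemented DT40 Tdp1-knockout cells is measured by ATP luminescence after at least 48 hr compound exposure at 37 °C, with DMSO substituting for the 20 nM CPT used in the parallel screen.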
HT1080NT lethal: kills 2HG-producing HT-1080-NT fibrosarcoma cells | HT-1080-NT fibrosarcoma viability, CellTiter-Glo ATP luminescence, 48 h | Potency, µM (titrated, usually from 46.1 µM), for the others: top-dose activity, negative = less viability, usual class: cytotoxic | 1.6% of 360,000 active;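 further: NT is the 2HG producing partner of a matched IDH1 knockdown line; potency means the concentration at half of the fitted maximal effect; 0% = DMSO-treated cells and -100% = media-only wells without cells; nearly all actives have a fitted effect of over 55% in size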
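HT-1080-NT; 750 cells/well; 5% FBS RPMI; 48 h compound, 37 degrees C; CellTiter-Glo luminescence; curve fitting and curve-class assignment.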
* = called active by the depositor; i = inactive; ? = inconclusive; . = no result shown; [ ] = dose if it differs, or a comment. Unless noted, the call rests on the fitted dose curve; in most records, active means well fitted curve in the direction sought with a large enough effect; inconclusive means small, poorly fitted or top-dose-only effect, or another doubt; inactive means no such curve, though single readings can be large; an effect the other way counts as inactive or inconclusive. Unless noted, on the % scale 0 is the no-effect control and ±100 the full control effect.

SMILES	ALOX12 inh	IL-1B inflam inh	HT1080 IDH1KD tx	TDP1 cell CPT	DT40 TDP1 no CPT	HT1080NT lethal
COc1cc(/C=C/C(=O)c2ccc(Br)cc2)cc(OC)c1	-18.6%	.	.	.	.	.
CC1CCN(S(=O)(=O)c2ccc3nc(-c4ccccn4)cc(C(=O)NCCN(C)Cc4ccccc4)c3c2)CC1	161.7%	-10.1	8.3%	7.31µM*	5.8µM*	2.4%
CN1CCCC1CCNc1ccc2c(=O)c3ccccc3oc2c1 (stereo unspecified)	-14.6%	-82.7*	-2.7%	?	18.4µM*	-8.6%
COc1ccc(C2(CNC(=O)c3ccccc3)CCCC2)cc1OC	3.2%	-2.1	-1.7%	-47.0%	?	-7.3%
COc1cc(CN(C)C(=O)Cn2c(=O)c3c(ncn3C)n(C)c2=O)ccc1OC(F)F	16.6%	.	.	.	.	.
O=C(CSc1nnnn1C1CCCCC1)N1c2ccccc2Sc2ccccc21	-6.0%	0.0	-7.0%	?	20.6µM*	-0.4%
C#Cc1ccc([C@H]2C=C(C(=O)N3CCN(Cc4ccc5c(c4)OCO5)CC3)O[C@@H](OCC)[C@@H]2CCCO)cc1	0.8%	-50.1*	-13.7%	?	?	-6.6%
CCN1CCN(CCCNC(=O)c2ccc3c(c2)NC(=O)c2ccccc2S3)CC1	-26.2%	12.7	-6.5%	-24.9%	?	-14.1%
CC(C)(C)OC(=O)N[C@@H](C(=O)OC(C)(C)C)c1ccc2ccccc2c1	6.5%	14.7	5.7%	?	23.1µM*	7.5%
COc1ccc(NC(=O)c2ccc3nc(-n4cccc4)sc3c2)cc1	-4.5%	.	.	.	.	.
CCOc1ccc(S(=O)(=O)N2CCN(Cc3ncc(-c4ccccc4)o3)CC2)cc1	8.8%	.	.	.	.	.
COc1ccccc1NC(=S)N/N=C/c1ccc(O)cc1	?	-100.6*	-9.3%	7.31µM*	5.8µM*	-15.5%
CC(=O)Nc1ccc(/C=C/c2ccnc3ccccc23)cc1[N+](=O)[O-]	.	.	.	1.41µM*	?	.
COc1cc(C(=O)Nc2ccccc2)nc2ccc(Cl)cc12	0.6%	.	.	.	.	.
COc1cc2ccnc(C=NO)c2cc1OC	26.5%	?	?	20.6µM*	20.6µM*	-10.4%
CC(=O)Nc1ccc(/C=C/c2ccnc3ccccc23)cc1	.	.	.	15.8µM*	11.2µM*	.
C[C@@H](CN(C)C[C@H]1C(=O)O[C@@H]2C[C@@]3(C)CCC[C@]4(CO4)C3CC21)[C@H](O)c1ccccc1 (stereo partly specified)	7.8%	.	.	13.8%[9.04 µM]	2.1%[9.04 µM]	.
NS(=O)(=O)c1ccc(NC(=O)CN2CCCCC2)cc1	-18.5%	-2.6	5.2%	-11.6%	0.8%	0.8%
COC(=O)c1ccc(Cl)c(NC(=O)c2cccc([N+](=O)[O-])c2C)c1	-7.8%	-1.8	-10.8%	-9.0%	-17.6%	-6.6%
Cc1cccc(C)c1NC(=S)NCCc1ccc(O)c(O)c1	35.5µM*	11.6	-9.4%	16.4µM*	13µM*	-4.9%
Cc1nc2ccccc2c2oc(C(=O)NCCCN3CC(C)CC(C)C3)cc12 (stereo unspecified)	-7.2%	-18.8	-29.0%	?	-24.4%	-23.5%
CC1Cc2ccccc2N1C(=O)CSc1nnc(-c2ccc(S(=O)(=O)N3CCOCC3)cc2)n1C (stereo unspecified)	-20.7%	0.0	-3.0%	16.4µM*	?	0.4%
COc1cc(C#Cc2c(-c3cncn3C)n(C)c3ccc(Br)cc23)cc(OC)c1	-17.0%	0.0	?	?	18.4µM*	?
Oc1ccc(C23CC4CC(CC(C4)C2)C3)cc1O	?	?	-14.4%	?	?	-2.2%
Cc1cc(C)nc(Sc2ccc(/C=C(\C#N)C(N)=O)o2)n1	4.5%	2.9	-8.0%	0.4%	7.1%	1.1%
SMILES	ALOX12 inh	IL-1B inflam inh	HT1080 IDH1KD tx	TDP1 cell CPT	DT40 TDP1 no CPT	HT1080NT lethal
CCOC(=O)C1CCN(C(=O)c2ccc3c(c2)NC(=O)/C(=C\c2cccc(C)c2)S3)CC1	-34.3%	-18.8	0.0%	?	18.4µM*	-0.5%
Cc1ccc(N2CCC(N[C@@H]3CC[C@@H](N)C3)CC2)cc1Cl	8.1%	.	.	.	.	.
CC1(C(=O)Nc2ccc(Cl)cc2)Cc2c(-c3ccc4c(c3)OCO4)ccnc2O1 (stereo unspecified)	-4.1%	63.7	?	?	?	?
Cc1cc(NC(=O)N(Cc2ccco2)C2CCCC2)no1	6.1%	.	.	.	.	.
O=C(N/N=C/c1ccc(OCCCOc2ccccc2Cl)cc1)c1ccccc1	-8.4%	.	.	.	.	.
Cc1ccc(S(=O)(=O)Nc2nc3ccccc3nc2NCc2ccc(Cl)cc2)cc1	-14.1%	.	.	.	.	.
Oc1ccc(-c2csc(Nc3cccc(O)c3)n2)cc1	39.8µM*	.	.	.	.	.
O=S(=O)(c1cccc(F)c1)N1CCc2sccc2C1c1ccc(OC(F)(F)F)cc1 (stereo unspecified)	179.8%	6.6	-23.3%	?	14.6µM*	?
c1ccc(CCc2nn3c(Cn4cnc5ccccc54)nnc3s2)cc1	?	2.1	?	18.4µM*	18.4µM*	-21.1%
O=C(C[n+]1cc(-c2ccc(Cl)cc2)n2c1CCCCC2)c1ccccc1	0.0%	-61.7*	-14.0%	6.51µM*	6.51µM*	-6.5%
COc1ccc(C(C(=O)NC2CCCC2)N(CC2CCCO2)C(=O)Cc2cccs2)cc1OC (stereo unspecified)	1.5%	3.4	0.7%	5.1%	8.4%	-7.8%
O=C(CCC[C@H]1NC[C@@H]2CC1CN(Cc1ccccc1)C2)NCCCN1CCCCC1	-2.2%	.	.	.	.	.
Oc1ccc(Nc2nc(-c3ccc(O)cc3)cs2)cc1	?	?	?	11.2µM*	5.01µM*	?
O=C1N(Cc2cccnc2)C[C@@H]2C[C@@H](c3ccccc3C#Cc3ccccc3)N3CCC[C@@]123	-13.5%	-11.4	?	29.1µM*	16.4µM*	0.0%
O=C(c1ccno1)N1CCOC[C@H](Oc2ccc(C(F)(F)F)cn2)C1	8.4%[176 µM]	.	.	.	.	.
COc1ccc(C2c3cccn3CCN2S(=O)(=O)c2c(C)cc(C)cc2C)cc1OC (stereo unspecified)	-13.6%	.	.	.	.	.
COc1cc(/C=C(\C#N)c2nc3ccccc3s2)cc([N+](=O)[O-])c1O	?	91.9	-12.4%	?	16.4µM*	-17.1%
O=C(NCc1ccccc1)c1cccc(COc2ccc(Cl)cc2)c1	0.0%	?	-14.4%	-13.7%	?	-12.2%
CC(C)(C)OC(=O)C[C@H]1C/C=C\C[C@@H](CC(=O)NCCO)C(=O)NC[C@H](c2ccccc2)OC1=O	0.2%	31.7	4.7%	4.3%	-14.7%	6.7%
O=C1/C(=C\c2ccccc2)CCc2ccccc21	2.4%	.	.	.	.	.
